SSB-PriA inh = blocks PriA binding to SSB C-terminal tail; AlphaScreen SSBct-PriA binding, biotinylated peptide; inhibition, % at 33 µM; 430,000 compounds, 0.6% hits; AID 1272365; in the data active = inhibition mostly above about 37%, no sharp cut-off; inactive = mostly below about 20%;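 also: plate controls were negative control peptide for no effect and reference peptide for full effect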
PrPC surface inh = cell surface PrPC inhibition, primary TR-FRET screen | P04156 | TR-FRET read-out | inhibition, % at 13.8 µM | 370,000 compounds, 0.43% hits; in the data active = inhibition above about 24%; also: 0% = median of the test wells and 100% = reference compound wells
PrP 5UTR inh = suppresses PrP 5' UTR mRNA reporter expression. 340,000 compounds, 0.35% hits. cell-based PrP 5' UTR mRNA reporter, plate reader. inhibition, % (test concentration not listed); in the data active = inhibition above about 52%; also: 0 = median of the neutral control wells
BJeLR lethal = kills HRASV12-expressing BJeLR cells. BJeLR (HRASV12) viability, CellTiter-Glo ATP luminescence, 48 h. inhibition, % (test concentration not listed). 300,000 compounds, 0.17% hits. AID 1554; in the data active = inhibition above about 50%; inconclusive = no clear call, values can overlap the other calls
3CLpro inhibitor = SARS-CoV 3CLpro protease inhibition; P0C6X7; recombinant SARS-CoV 3CLpro, quenched FRET peptide cleavage; inhibition, % at 6 µM; AID 1706; 290,000 compounds, 0.14% hits; in the data active = inhibition above about 12%
PrP 5UTR single = prion 5' UTR mRNA inhibition, cherry-pick retest. cell-based prion protein 5' UTR reporter, plate reader. shares compounds with PrP 5UTR inh. inhibition, % at 2.5 µM. 1,100 compounds, 48% hits. AID 504592; in the data active = inhibition above about 54%; inconclusive = no clear call, values can overlap the other calls
* hit, by the source's call; i = inactive; ? = inconclusive; · = no result shown. An excerpt weighted towards active compounds, which were near 1.2% of everything screened.

SMILES	SSB-PriA inh	PrPC surface inh	PrP 5UTR inh	BJeLR lethal	3CLpro inhibitor	PrP 5UTR single
O=C(CCc1ccccc1O)N/N=C/c1ccc(Sc2cccc3cccnc23)o1	·	-3	-25	-2	5	·
CSc1ccc(CNc2nc3ccccc3n3cnnc23)cc1	-19	0	-19	6	-3	·
Cc1ccc(C(=O)O/N=C(\N)c2ccccc2)c(Cl)c1	i	-10	56*	-6	-1	55*
O=C(Nn1cnc2c(cnn2-c2ccc(F)cc2)c1=O)c1cccc(F)c1	1	·	·	·	·	·
O=[N+]([O-])c1ccccc1Sc1cccc2cccnc12	51	·	·	·	·	·
O=c1cc(CO)oc(C(Nc2ccccn2)c2ccc(F)cc2)c1O (stereo not given)	-16	-2	-17	5	5	·
O=C(CCCCCn1c(=S)[nH]c2ccc(Br)cc2c1=O)NCC1CCCO1 (stereo not given)	-1	-1	-13	-7	-2	·
CN(C(=O)CSc1nc(-c2ccccc2)cs1)C1CCS(=O)(=O)C1 (stereo not given)	-3	0	85*	-6	0	-30
CC(C)(C)c1ccc(Cn2cnc(-c3ccc([N+](=O)[O-])cc3)c2)cc1	7	11	-97	1	2	·
CCCCn1c(NS(=O)(=O)c2ccc(C)cc2)c(S(=O)(=O)c2ccccc2)c2nc3ccccc3nc21	23	1	18	3	3	·
COc1cccc(CNC(=O)COC(=O)c2cc([N+](=O)[O-])ccc2N2CCCC2)c1	18	-13	84*	·	·	1
CCOC(=O)/C=C/C(=O)NC(=S)Nc1nccs1	-5	·	·	·	·	·
COC(=O)c1ccccc1NC(=O)C(C)c1ccc([N+](=O)[O-])cc1 (stereo not given)	2	-7	64*	-1	4	2
CN(C(=O)c1ccccc1C(=O)OCC(=O)NCc1cccs1)C1CCCCC1	-28	9	55*	-1	-2	-15
O=C(Cc1ccc(F)cc1)N1CCN(c2ccc3nnc(-c4ccco4)n3n2)CC1	9	·	·	·	·	·
O=C(Nc1nc2ccccc2[nH]1)c1ccccc1F	-4	8	85*	85*	7	85*
CCOC(=O)C1=C(c2ccccc2)NC(=O)NC1c1ccc(O)c(OCC)c1 (stereo not given)	3	4	-15	7	-4	·
COc1ccc(-n2c(Cc3cccn3C)nnc2SCC(=O)Nc2ccccc2F)cc1	-1	3	-17	-17	0	·
COCCn1c(C)cc(C2=NNC(=Nc3ccccc3F)SC2)c1C	-3	-7	67*	4	2	?
CC(C)(C)OC(=O)C[C@@H]1C/C=C\C[C@H](CC(=O)N(CCO)Cc2ccccc2)C(=O)N[C@H](C(C)(C)C)COC1=O	-2	-6	60*	·	·	0
NC(=O)c1nn(-c2ccccc2)c(=O)cc1O	-2	-1	11	11	2	·
CC1(C)Cc2c(sc(NC(=O)c3c(F)cccc3F)c2C(N)=O)C(C)(C)N1	-5	·	·	·	·	·
Cc1nnc(NN2CCOCC2)[nH]c1=O	2	7	84*	2	-4	-29
CNC(=O)COC(=O)/C=C/c1cccc(F)c1	-10	-3	58*	3	4	-10
Cc1nc2ccccc2c(=O)n1-c1ccc(Cl)cc1[N+](=O)[O-]	-1	-22	80*	-3	4	-10
SMILES	SSB-PriA inh	PrPC surface inh	PrP 5UTR inh	BJeLR lethal	3CLpro inhibitor	PrP 5UTR single
O=C1ON=C(c2ccc(Cl)c([N+](=O)[O-])c2)/C1=C/c1cccc([N+](=O)[O-])c1O	-3	-9	-14	·	·	·
Nc1ccc(Cn2ccc3c4c(N)nc(N)nc4ccc32)cc1	32	9	62*	·	·	-11
Cc1nc2oc(-c3ccccc3)nc2cc1NC(=O)c1cnn(-c2ccccc2)c1C	-4	·	·	·	·	·
COc1ccc(NC(=O)Cn2c(=O)n(CC3CCCO3)c(=O)c3cc(OC)c(OC)cc32)cc1OC (stereo not given)	-9	-3	58*	11	-10	-3
CC(C)Oc1ccc(C(=O)Nc2nc3ccccc3[nH]2)cc1	-12	-2	61*	29	-3	62*
N/C(=N\OC(=O)c1ccc2ccccc2c1)c1ccccn1	·	-10	53*	-4	2	40
COc1ccc(C(Nc2ccccn2)c2oc(CO)cc(=O)c2O)cc1 (stereo not given)	-4	-3	62*	-3	1	-37
COc1ccc(-c2noc(Cn3cnc4c(nnn4Cc4cccc(F)c4)c3=O)n2)c(OC)c1	-10	·	·	·	·	·
NC(=NOS(=O)(=O)c1ccc(Br)cc1)c1ccncc1	2	·	·	·	·	·
CC(C)(C)C(=O)N1CCN(CCO)CC1	9	·	·	·	·	·
O=C(O)c1ccc(N/N=C/c2ccc3c(c2)OCO3)cc1	·	4	77*	42	4	65*
c1ccc2ncccc2c1	-1	·	63*	·	·	6
COc1ccc(N(C)S(=O)(=O)c2cccc(C(=O)NC3CCCC3)c2)cc1	-3	14	-18	-3	2	·
Cn1c(CCNC(=O)C2CCCCC2)nc2ccccc21	-6	·	·	·	·	·
COC(=O)C1=C(C(=O)OC)[C@]2([C@@H]3CCCCN[C@@H](Cc4ccccc4)C(=O)N3Cc3ccccc3)C=C[C@H]1O2	7	14	-12	·	·	·
COc1ccc(S(=O)(=O)NCCc2ccc(N3CCCC3)cc2)cc1Cl	12	·	·	·	·	·
C=CCN=C1NN=C(c2cc(C)n(CC=C)c2C)CS1	4	-4	83*	6	1	79*
O=S(=O)(Nc1ccc(-c2ccc3nnc(-c4cccs4)n3n2)cc1)c1ccccc1	-18	·	·	·	·	·
CC(C)C(=O)Nc1cccc(NC(=S)NC(=O)c2ccccc2Cl)c1	-6	8	-18	-3	1	·
CCCNC(=O)c1ccc2c(=O)c(O)c(-c3cccc(Br)c3)[nH]c2c1	-21	8	56*	5	·	?
O=C(c1ccc2c(c1)OCCO2)N1CCN(Cc2ccccc2)CC1	3	0	-20	0	-2	·
Fc1ccc(-n2nnc(-c3cnc4ccccc4c3)n2)cc1	10	-4	71*	8	-3	54*
Cc1cc(=O)[nH]c(-n2nc(C(C)(C)C)cc2N)n1	-15	·	·	·	·	·
Cc1ccc(NC(=O)N2CCOCC2)cc1Cl	-17	·	·	·	·	·
Nn1c(SCC(=O)Nc2ccc3c(c2)OCO3)nnc1-c1ccccc1	3	2	-45	1	-8	·
SMILES	SSB-PriA inh	PrPC surface inh	PrP 5UTR inh	BJeLR lethal	3CLpro inhibitor	PrP 5UTR single
COc1cccc(NC(=O)Nc2cccc(C(=O)O)c2)c1	6	4	62*	-2	5	63*
Cc1ccc(C(=O)c2cc([N+](=O)[O-])ccc2N2CCCCC2)cc1	1	2	56*	39	3	86*
O=C(Nc1cc(S(=O)(=O)N2CCCCC2)ccc1O)c1ccccc1NS(=O)(=O)c1ccc(F)cc1	1	7	-105	-2	4	·
CC1CCCC=CC2CC(OC(=O)CN(C)C)CC2C(O)C=CC(=O)O1 (stereo not given)	-10	90*	81*	·	·	90*
Cn1nnc2cc(C(=O)NC3CCCCC3)ccc21	-3	-2	75*	0	-4	83*
O=C1CC(SC(=NCc2ccc3c(c2)OCO3)Nc2ccccc2)C(=O)N1 (stereo not given)	3	-4	73*	-2	-2	-15
COc1ccc(OC)c(S(=O)(=O)Nc2cccc(-c3ccc4nnc(-c5cccnc5)n4n3)c2)c1	-8	·	·	·	·	·
CN(C)CCCNC(=O)c1ccc(Oc2ccccc2)cc1	-6	4	88*	-1	-2	-12

Screening results: PubChem BioAssay, several laboratories
